# Reference: the supplement of paper PMC11732987, “Enantioselective OTUD7B fragment discovery through chemoproteomics screening and high-throughput optimisation” (Communications Chemistry, 2025)
# Values without a mark were called inactive.
# Legend:
# Experiment in all cases: log2 ratio of Biotin-Ahx-Ub-VS probe labelling (fragment/DMSO); higher = less target engagement (more negative = stronger competition), active = hit call of the paper (q ≤ 0.05, log2 ratio ≤ -1)
# Conditions in all cases: compound concentration: 200 uM; treatment time: 3 h
# [1] = biological target: T1, OTUD6B (UniProt Q8N6M0)
# T1 sequence (whole entry): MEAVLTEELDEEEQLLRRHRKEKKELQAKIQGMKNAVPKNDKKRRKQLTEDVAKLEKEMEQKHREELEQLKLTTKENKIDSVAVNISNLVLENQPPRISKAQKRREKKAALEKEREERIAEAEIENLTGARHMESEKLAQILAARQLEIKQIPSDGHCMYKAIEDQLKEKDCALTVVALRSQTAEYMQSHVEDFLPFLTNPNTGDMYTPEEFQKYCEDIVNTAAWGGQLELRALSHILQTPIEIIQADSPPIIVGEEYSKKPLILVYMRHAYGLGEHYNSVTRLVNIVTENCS
# In short: (§1)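 Labelling with Biotin-Ahx-Ub-VS (0.5 µM final, 1 h) followed a 3 h triplicate treatment of HEK293T lysate (495 µg per sample, Tris/CHAPS/IGEPAL buffer with protease inhibitors) with fragment at 200 µM or vehicle. Labelled DUBs were NeutrAvidin-enriched, digested with LysC and trypsin, and run by diaPASEF LC-MS/MS. The values, average log2 fragment/vehicle ratios by unpaired t-test, come from global-median-normalised Spectronaut label-free quantities. Proteins with ≥2 unique peptides were used.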
# [2] = biological target: T2, OTUD7B (UniProt Q6GQQ9)
# T2 sequence (whole entry): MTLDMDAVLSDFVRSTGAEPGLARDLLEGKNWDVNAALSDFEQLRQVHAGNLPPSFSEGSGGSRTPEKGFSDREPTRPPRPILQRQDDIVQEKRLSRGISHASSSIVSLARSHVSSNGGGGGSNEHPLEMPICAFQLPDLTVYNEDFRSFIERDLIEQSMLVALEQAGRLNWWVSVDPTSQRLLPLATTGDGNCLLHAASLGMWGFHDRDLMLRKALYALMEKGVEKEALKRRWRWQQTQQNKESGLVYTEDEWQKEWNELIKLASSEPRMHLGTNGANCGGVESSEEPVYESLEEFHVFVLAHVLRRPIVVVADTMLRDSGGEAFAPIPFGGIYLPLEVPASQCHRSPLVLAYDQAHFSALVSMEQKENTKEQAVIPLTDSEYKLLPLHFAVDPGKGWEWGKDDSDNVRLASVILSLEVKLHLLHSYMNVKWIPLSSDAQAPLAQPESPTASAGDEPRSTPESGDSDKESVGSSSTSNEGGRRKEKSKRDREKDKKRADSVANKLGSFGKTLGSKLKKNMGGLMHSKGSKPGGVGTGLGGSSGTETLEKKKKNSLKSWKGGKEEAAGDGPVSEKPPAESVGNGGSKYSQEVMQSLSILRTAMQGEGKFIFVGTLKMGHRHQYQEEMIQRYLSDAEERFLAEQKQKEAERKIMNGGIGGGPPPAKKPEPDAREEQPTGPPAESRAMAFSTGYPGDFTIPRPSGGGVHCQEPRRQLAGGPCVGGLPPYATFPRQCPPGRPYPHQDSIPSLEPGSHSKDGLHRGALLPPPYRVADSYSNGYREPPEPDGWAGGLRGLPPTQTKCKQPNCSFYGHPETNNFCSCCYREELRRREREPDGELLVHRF
# In short: as §1
# [3] = biological target: PRPF8 (UniProt Q6P2Q9)
# In short: as §1
# [4] = biological target: T3, PSMD7 (UniProt P51665)
# T3 sequence (whole entry): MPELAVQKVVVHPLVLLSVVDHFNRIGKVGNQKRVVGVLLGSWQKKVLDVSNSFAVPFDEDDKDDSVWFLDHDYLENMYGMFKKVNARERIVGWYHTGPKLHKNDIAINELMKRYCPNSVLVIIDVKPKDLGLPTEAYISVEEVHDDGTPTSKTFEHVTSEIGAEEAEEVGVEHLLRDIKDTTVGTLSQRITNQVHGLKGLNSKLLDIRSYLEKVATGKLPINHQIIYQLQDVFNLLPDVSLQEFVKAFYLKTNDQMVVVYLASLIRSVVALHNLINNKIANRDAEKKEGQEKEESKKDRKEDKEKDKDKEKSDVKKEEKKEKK
# In short: as §1
# [5] = biological target: UCHL1 (UniProt P09936)
# In short: as §1
# [6] = biological target: T4, UCHL3 (UniProt P15374)
# T4 sequence (whole entry): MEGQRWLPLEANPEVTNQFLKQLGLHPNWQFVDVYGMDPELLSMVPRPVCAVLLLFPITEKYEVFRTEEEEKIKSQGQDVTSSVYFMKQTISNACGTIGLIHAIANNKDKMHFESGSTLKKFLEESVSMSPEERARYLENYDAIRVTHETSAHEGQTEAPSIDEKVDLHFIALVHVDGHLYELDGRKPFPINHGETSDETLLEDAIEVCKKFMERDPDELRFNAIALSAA
# In short: as §1
# [7] = biological target: T5, UCHL5 (UniProt Q9Y5K5)
# T5 sequence (whole entry): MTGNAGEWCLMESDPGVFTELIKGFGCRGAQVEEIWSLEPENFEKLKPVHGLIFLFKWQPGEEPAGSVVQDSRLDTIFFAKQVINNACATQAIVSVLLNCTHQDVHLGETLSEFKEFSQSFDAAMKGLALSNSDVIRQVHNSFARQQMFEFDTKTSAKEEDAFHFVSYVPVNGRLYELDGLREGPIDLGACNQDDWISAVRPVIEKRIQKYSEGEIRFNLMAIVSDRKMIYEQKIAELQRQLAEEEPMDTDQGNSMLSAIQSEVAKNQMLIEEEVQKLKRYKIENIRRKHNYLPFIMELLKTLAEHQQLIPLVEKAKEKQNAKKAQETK
# In short: as §1
# [8] = biological target: USP10 (UniProt Q14694)
# In short: as §1
# [9] = biological target: T6, USP15 (UniProt Q9Y4E8)
# T6 sequence (whole entry): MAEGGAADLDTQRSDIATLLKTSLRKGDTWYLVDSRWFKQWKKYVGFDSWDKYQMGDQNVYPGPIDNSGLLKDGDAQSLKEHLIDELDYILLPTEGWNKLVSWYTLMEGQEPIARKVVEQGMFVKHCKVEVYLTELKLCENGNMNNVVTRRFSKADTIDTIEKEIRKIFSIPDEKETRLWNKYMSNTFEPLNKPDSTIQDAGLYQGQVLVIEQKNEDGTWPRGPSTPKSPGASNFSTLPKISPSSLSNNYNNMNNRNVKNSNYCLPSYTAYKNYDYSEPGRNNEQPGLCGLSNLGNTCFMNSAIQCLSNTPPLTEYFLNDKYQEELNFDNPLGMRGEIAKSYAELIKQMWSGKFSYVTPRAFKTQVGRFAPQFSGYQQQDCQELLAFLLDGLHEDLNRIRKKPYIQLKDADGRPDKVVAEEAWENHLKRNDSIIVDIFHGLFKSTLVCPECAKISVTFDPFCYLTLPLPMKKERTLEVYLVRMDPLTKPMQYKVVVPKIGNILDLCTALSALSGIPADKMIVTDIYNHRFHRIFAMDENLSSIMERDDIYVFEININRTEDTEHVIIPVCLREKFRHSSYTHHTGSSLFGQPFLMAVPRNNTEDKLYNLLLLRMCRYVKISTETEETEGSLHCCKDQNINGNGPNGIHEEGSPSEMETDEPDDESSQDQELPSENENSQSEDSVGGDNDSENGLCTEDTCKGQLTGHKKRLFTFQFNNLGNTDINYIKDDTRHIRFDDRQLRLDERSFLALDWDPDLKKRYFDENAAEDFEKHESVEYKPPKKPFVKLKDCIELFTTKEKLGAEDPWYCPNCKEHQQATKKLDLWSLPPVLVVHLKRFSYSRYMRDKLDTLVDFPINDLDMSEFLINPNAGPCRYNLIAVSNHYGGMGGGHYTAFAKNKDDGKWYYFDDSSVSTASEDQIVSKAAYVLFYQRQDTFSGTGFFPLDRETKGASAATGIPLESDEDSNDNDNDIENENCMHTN
# In short: as §1
# [10] = biological target: USP16 (UniProt Q9Y5T5)
# In short: as §1
# Sequence of UCHL1 (P09936 whole entry, looked up): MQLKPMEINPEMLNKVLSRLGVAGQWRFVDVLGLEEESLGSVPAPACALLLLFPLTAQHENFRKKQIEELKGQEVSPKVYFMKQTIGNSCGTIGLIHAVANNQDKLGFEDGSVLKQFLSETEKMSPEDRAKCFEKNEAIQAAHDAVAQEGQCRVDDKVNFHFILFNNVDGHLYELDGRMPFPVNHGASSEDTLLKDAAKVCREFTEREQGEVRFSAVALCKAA
# Sequence of USP10 (Q14694 whole entry): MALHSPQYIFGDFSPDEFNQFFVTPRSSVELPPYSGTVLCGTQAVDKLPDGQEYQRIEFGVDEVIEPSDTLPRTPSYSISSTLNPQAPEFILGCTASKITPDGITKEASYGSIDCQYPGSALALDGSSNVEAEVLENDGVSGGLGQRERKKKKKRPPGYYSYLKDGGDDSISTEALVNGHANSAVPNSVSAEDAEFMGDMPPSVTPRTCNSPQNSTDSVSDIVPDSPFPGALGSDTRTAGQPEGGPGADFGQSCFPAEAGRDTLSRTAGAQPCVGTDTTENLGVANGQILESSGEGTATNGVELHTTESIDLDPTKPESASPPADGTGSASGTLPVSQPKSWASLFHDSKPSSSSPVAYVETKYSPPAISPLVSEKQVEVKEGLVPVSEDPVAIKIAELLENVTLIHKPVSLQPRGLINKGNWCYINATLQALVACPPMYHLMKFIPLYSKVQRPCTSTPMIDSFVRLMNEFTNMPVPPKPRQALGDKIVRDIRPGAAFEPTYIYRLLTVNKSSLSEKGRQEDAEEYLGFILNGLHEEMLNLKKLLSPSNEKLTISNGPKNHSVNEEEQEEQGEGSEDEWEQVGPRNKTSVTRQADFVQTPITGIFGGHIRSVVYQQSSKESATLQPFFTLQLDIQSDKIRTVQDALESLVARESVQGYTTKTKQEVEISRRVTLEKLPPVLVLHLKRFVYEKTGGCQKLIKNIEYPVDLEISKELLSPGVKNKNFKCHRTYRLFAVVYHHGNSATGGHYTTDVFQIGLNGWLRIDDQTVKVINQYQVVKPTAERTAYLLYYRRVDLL
# Sequence of USP16 (Q9Y5T5 whole entry, looked up): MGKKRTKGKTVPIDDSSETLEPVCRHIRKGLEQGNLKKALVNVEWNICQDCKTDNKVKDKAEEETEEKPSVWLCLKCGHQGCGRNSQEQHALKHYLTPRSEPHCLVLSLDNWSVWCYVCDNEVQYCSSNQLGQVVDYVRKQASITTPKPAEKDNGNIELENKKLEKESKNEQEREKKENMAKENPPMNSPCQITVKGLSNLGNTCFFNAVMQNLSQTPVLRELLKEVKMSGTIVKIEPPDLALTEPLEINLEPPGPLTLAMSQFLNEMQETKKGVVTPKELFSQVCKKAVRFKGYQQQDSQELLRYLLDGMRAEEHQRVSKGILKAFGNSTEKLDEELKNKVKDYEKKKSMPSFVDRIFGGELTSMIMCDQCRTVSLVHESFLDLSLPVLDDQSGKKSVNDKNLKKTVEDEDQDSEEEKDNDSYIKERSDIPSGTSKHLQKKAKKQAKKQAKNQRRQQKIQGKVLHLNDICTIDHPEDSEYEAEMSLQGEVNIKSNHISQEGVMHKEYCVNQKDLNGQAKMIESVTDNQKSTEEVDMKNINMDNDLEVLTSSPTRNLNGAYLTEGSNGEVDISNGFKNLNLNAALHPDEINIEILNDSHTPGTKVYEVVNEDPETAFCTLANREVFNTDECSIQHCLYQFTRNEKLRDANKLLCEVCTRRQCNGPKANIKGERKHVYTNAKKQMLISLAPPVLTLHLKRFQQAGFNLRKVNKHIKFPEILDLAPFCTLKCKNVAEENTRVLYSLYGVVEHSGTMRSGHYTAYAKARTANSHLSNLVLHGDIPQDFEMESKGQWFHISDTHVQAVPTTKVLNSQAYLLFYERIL
structure (smiles),measurement,setting,value
Cc1ccc(N2CCC(NC(=O)CCl)C2=O)cc1 (stereo not given),log2 ratio of Biotin-Ahx-Ub-VS probe labelling,[1],0.0252
same,log2 ratio of Biotin-Ahx-Ub-VS probe labelling,[2],-0.741
same,log2 ratio of Biotin-Ahx-Ub-VS probe labelling,[3],-0.0776
same,log2 ratio of Biotin-Ahx-Ub-VS probe labelling,[4],0.0257
same,log2 ratio of Biotin-Ahx-Ub-VS probe labelling,[5],-1.67 (active)
same,log2 ratio of Biotin-Ahx-Ub-VS probe labelling,[6],0.299
same,log2 ratio of Biotin-Ahx-Ub-VS probe labelling,[7],-0.0673
same,log2 ratio of Biotin-Ahx-Ub-VS probe labelling,[8],-0.174
same,log2 ratio of Biotin-Ahx-Ub-VS probe labelling,[9],0.106
same,log2 ratio of Biotin-Ahx-Ub-VS probe labelling,[10],-0.702
